This is a sample that favours compounds with a hit; in the whole collection about 5.8% have one here.
ALOX12 inh: Primary qHTS assay for inhibitors of human arachidonate 12S-lipoxygenase (ALOX12): Round 2; Polyunsaturated fatty acid lipoxygenase ALOX12 (Homo sapiens), P18054; purified 12hLO, xylenol orange hydroperoxide absorbance; Potency, µM (doses to about 108 µM), for the others: top-dose activity change, negative = inhibition, usual class: inhibitors; 1.1% of 580,000 active; AID 1671190, 2021; also: % is scaled to controls: 0 for no effect and ±100 for the full control effect
Target sequence (P18054 whole entry, looked up): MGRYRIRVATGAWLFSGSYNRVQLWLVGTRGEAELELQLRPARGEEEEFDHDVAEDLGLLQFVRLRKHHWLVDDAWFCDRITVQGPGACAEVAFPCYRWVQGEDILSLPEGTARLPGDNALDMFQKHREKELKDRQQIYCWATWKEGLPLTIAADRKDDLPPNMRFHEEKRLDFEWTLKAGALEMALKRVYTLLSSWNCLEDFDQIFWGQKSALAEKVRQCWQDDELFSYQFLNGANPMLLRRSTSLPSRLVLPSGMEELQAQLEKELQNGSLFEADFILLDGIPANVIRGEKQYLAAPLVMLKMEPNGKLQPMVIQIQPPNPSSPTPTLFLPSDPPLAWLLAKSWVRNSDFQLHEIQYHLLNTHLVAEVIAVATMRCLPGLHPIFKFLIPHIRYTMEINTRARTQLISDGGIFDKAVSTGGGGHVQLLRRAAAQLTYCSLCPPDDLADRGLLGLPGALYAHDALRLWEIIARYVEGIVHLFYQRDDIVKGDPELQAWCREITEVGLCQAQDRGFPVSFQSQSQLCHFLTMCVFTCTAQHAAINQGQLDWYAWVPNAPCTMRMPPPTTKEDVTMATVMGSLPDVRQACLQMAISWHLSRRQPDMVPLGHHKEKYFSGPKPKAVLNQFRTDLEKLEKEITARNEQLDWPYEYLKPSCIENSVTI
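Purified human 12hLO (150 nM final) in 25 mM Hepes, 0.01% Triton X-100, pH 7.0 was preincubated 15 min at room temperature with compound. Then 40 uM arachidonic acid was added, 30 min. Hydroperoxide was read by Fe-XO absorbance ratio 573/405 nm.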
PINK1 modulator: A Quantitative High throughput Screen to Identify Chemical Modulators of PINK1 Expression; AID 624263, 2012; Potency, µM (titrated, usually from 76.6 µM), for the others: top-dose activation (PINK1 increase), usual class: activators; 0.2% of 410,000 active; PINK1 immunofluorescence, high-content cytometry, 24 h; active = well fitted activation curve with a large enough effect; inconclusive = small, poorly fitted or top-dose-only effect; cell line not stated here; also: % of control where 0% means no effect; nearly all actives have a fitted effect of over 65% in size
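PINK1 protein, normally rapidly degraded, was detected by immunofluorescence after 24 hour compound treatment of a stable cell line. Titration data (5 concentrations) came from laser-scanning cytometry, with CCCP-treated wells as controls.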
SW480 rerep: A quantitative high throughput screen for small molecules that induce DNA re-replication in SW480 colon adenocarcinoma cells; SW480 DNA re-replication, Hoechst DNA content imaging, 48 h; Potency, µM (highest dose often 46.1 µM), inactives show top-dose re-replication activation, hits mostly activators; 1.8% of 340,000 active; AID 624297, 2012; also: % of control where 0% means no effect; nearly all actives have a fitted effect of over 55% in size
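Readout is total intensity of Hoechst-stained nuclei, excited at 405 nm and collected at 500-530 nm. Compound treatment lasted 48 hr at 37 C in 5% CO2 before staining.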
MCF10A rereplic: A quantitative high throughput screen for small molecules that induce DNA re-replication in MCF 10a normal breast cells | MCF 10A DNA re-replication, Hoechst nuclear intensity, 48 h | Potency, µM (top dose mostly 46.1 µM), inactives show at the top dose activity, positive = re-replication, most hits filed as activators | 2.9% of 350,000 active | AID 624296, 2012; also: % of control where 0% means no effect; nearly all actives have a fitted effect of over 50% in size
KB-3-1 tox: qHTS assay for MDR1-selective chemotherapeutics: Primary screen using the parental adenocarcinoma cell KB-3-1. KB-3-1 viability, CellTiter-Glo ATP luminescence, 72 h. Potency, µM (series often up to 46.1 µM), actives largely listed as cytotoxic. 1.4% of 400,000 active. AID 1347075, 2019; also: % is scaled to controls: 0 for no effect and ±100 for the full control effect; nearly all actives have a fitted effect of over 60% in size
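Luminescent ATP read-out (CellTiter-Glo) measures survival of drug-naive KB-3-1 cells after 72 h compound exposure at 37 °C. Titration series was screened from lowest to highest concentration, with DMSO vehicle plates as background controls.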
KB-V1 cytotox: qHTS assay for MDR1-selective chemotherapeutics: Primary screen using the drug-selected MDR subline cells KB-V1. KB-V1 MDR cells viability, CellTiter-Glo, 72 h. 3.4% of 400,000 active. AID 1347076, 2019. Potency, µM (doses to about 46.1 µM), hits mostly cytotoxic; also: % is scaled to controls: 0 for no effect and ±100 for the full control effect; nearly all actives have a fitted effect of over 60% in size
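Cytotoxicity toward P-gp-expressing KB-V1 cells was determined as loss of CellTiter-Glo luminescence after 72 h at 37 degrees C. Compounds were tested in quantitative HTS format across a concentration range, with curves fitted to normalized data.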
* hit, by the source's call; i = inactive; ? = inconclusive; . = no result given; [ ] = another dose, or the depositor's remark. Unless noted, calls follow the shape of the dose curve; as a rule, active = well fitted curve in the direction sought with a large enough effect; inconclusive = small, poorly fitted or top-dose-only effect, or another doubt; inactive = no such curve, though single readings can be large; an effect the other way counts as inactive or inconclusive. Potency is read from the fitted curve at half-maximal effect.

SMILES	ALOX12 inh	PINK1 modulator	SW480 rerep	MCF10A rereplic	KB-3-1 tox	KB-V1 cytotox
Cc1ccc(NC(=O)CSc2ncc(S(=O)(=O)c3ccc(C(C)C)cc3)c(=O)[nH]2)cc1C	44.7µM*	-0.9%	.	.	i	i
C=CCNC(=S)N/N=C/c1ccc(-c2ccc(OC)cc2)o1	39.8µM*	-2.4%	?	20.6µM*	?	7.31µM*
C=C(C)CNC(=S)N/N=C(\C)c1ccc(OC)cc1	?	5.0%	17.7%	7.9%	?	16.4µM*
CCOC(=O)N1CCN(c2c(NCc3ccccc3OC)c(=O)c2=O)CC1	-0.5%	8.4%	?	6.4%	i	i
O=c1c2ccccc2nc(/C=C/c2cccc3ccccc23)n1-c1ccc(F)cc1F	?	0.0%	.	.	i	i
Cc1ccc(Cc2c(-c3ccc(C)cc3)nc3ccc(Br)cn23)cc1	10µM*	11.7%	.	.	i	i
O=C(CSc1ncnc2sc3c(c12)CCCC3)Nc1ncc(Cl)cc1Cl	18.1%	.	.	.	.	.
Cc1occc1-c1nnc(SC(C)C(=O)Nc2ccccc2F)o1 (stereo unspecified)	-29.0%	-1.0%	-8.7%	-0.7%	?	10.3µM*
C=CCSc1cc(C)nc2c(-c3ccccc3)c(C)nn12	-0.6%	2.1%	?	?	?	7.31µM*
COc1ccc2oc(C(=O)OCC(=O)N3C(C)CCCC3C)c(C)c2c1 (stereo unspecified)	-0.6%	0.2%	3.0%	10.7%	i	i
CCn1c(/C=C/N(C)c2ccccc2)[n+](CC)c2ccc(Cl)cc21	?	.	3.5%	26.6%	5.17µM*	i
Cc1cc(C)c(NC(=O)CN(C2CCCCC2)C2CCCCC2)c(C)c1	-5.1%[57.4 µM]	2.2%[38.3 µM]	1.84µM*	3.66µM*	i	?
Nc1nc(Nc2ccc(Cl)cc2)nc2ccccc12	-41.5%	0.0%	-7.2%	26.6%	i	18.4µM*
COc1ccc(OCC(O)Cn2c(=N)n(CCN3CCCCC3)c3ccccc32)cc1 (stereo unspecified)	?	1.7%	?	25.9µM*	?	i
CS(=O)(=O)c1ccc(NCCc2ccc(S(N)(=O)=O)cc2)c([N+](=O)[O-])c1	11.3%	-2.6%	-5.3%	-9.7%	i	i
Cc1ccc2nc(SCC(=O)Nc3cc(C(F)(F)F)ccc3N3CCOCC3)[nH]c2c1	-5.0%	0.3%	5.17µM*	0.581µM*	0.82µM*	?
O=C(O)CCSc1ccccc1Cl	-10.5%	.	.	.	.	.
Cc1cc(C)c2oc(-c3cccc(NC(=O)CC(C)C)c3)nc2c1	-40.7%	.	.	.	.	.
Cc1cccn2c(=O)c3cc(C(=O)NCC4CCCO4)c(=N)n(CC4CCCO4)c3nc12 (stereo unspecified)	?	0.1%	3.66µM*	4.61µM*	i	i
CS(=O)(=O)N1N=C(c2ccc(Br)cc2)CC1c1ccc2c(c1)OCO2 (stereo unspecified)	.	-1.9%[38.3 µM]	0.6%	22.1%	i	16.4µM*
CCCn1c2c(c(=O)n(C)c1=O)C(c1ccccc1C)C1=C(COC1=O)N2 (stereo unspecified)	-15.5%	.	.	.	.	.
CCCCC(=O)NC(c1ccc(C(C)C)cc1)c1ccc2cccnc2c1O (stereo unspecified)	-10.4%	11.6%	?	18.4µM*	?	i
S=C(NCc1ccco1)Nc1cccc(Cl)c1	?	?	?	11.6%	i	i
O=C(Nc1ccc(F)cc1)NC1CCCCC1	0.9%	5.6%[38.3 µM]	-3.1%	-4.5%	i	i
C=CC[C@@H](Cc1ccc(F)cc1)C(=O)OC[C@H]1CCCN1C(=O)[C@@H](CC=C)CC(=O)N(CCO)Cc1ccccc1	6.0%	7.7%	0.0%	-5.5%	i	i
SMILES	ALOX12 inh	PINK1 modulator	SW480 rerep	MCF10A rereplic	KB-3-1 tox	KB-V1 cytotox
CCOc1ccc(NC(=O)/C=C/c2ccccc2)c([N+](=O)[O-])c1	-14.0%	?	?	-1.5%	?	?
CN(C)CCN1C(=O)c2oc3ccccc3c(=O)c2C1c1cccc(Br)c1 (stereo unspecified)	?	-1.4%[38.3 µM]	-7.4%	-0.2%	i	10.3µM*
Cc1ccccc1OCC(=O)Nc1ccccc1C(=O)N1CCCCC1	4.8%	2.2%	0.1%	16.0%	i	?
Cc1ccc(-n2c(SCC(N)=O)nc3c(c2=O)C2(CCCC2)Cc2ccccc2-3)cc1	-7.6%	0.8%	-0.1%	?	?	10.3µM*
CN(C)CCNC(=O)c1cccc2nc3cccc(F)c3nc12	-24.1%	0.0%	21.6%	?	4.11µM*	?
Cc1ccc(CN2CCN(/N=C/c3sccc3C)CC2)c(C)c1	-1.5%	?	0.4%	20.0%	i	14.6µM*
Cc1ccc(-c2csc3nc4cc(C(N)=O)ccc4c(=O)n23)cc1	17.8µM*	2.7%	-47.5%	?	i	i
CCc1ccc(NC(=O)c2ccc(F)c(S(=O)(=O)N(CC)c3ccccc3)c2)cc1	-18.1%	6.5%	0.0%	9.6%	i	i
COc1ccc(Cc2n[nH]c(=S)n(N)c2=O)cc1	25.1µM*	3.5%	-0.2%	-16.8%	i	i
CC(=O)Nc1cc(Br)ccc1O	0.0%	1.1%	-10.6%	0.731µM*	i	i
COc1ccc(Nc2cccc(CN3CCCC(C)(NC(C)=O)C3)c2)cc1 (stereo unspecified)	-15.0%[176 µM]	.	.	.	.	.
CS(=O)(=O)c1ncc(Cl)c(C(=O)Nc2ccc3ccccc3c2)n1	-1.7%	-1.1%	1.16µM*	?	i	i
COc1ccc(N2CCN(c3oc(-c4ccco4)nc3C#N)CC2)cc1	-19.0%	4.6%	-8.7%	-5.6%	?	14.6µM*
CN(C1CCCCC1)S(=O)(=O)c1ccc(=S)[nH]c1	39.8µM*	-0.6%	-9.2%	2.3%	i	14.6µM*
O=CNCc1nc2ccccc2n1CCc1ccccc1	15.1%	-2.2%	2.91µM*	?	i	?
Cc1ccc(CNC(=O)c2ccc3c(c2)nc(C)n3-c2cccc(F)c2)cc1	-21.2%	-0.8%	.	.	.	.
CC1=C(C(=O)Nc2ccc(CC(=O)NCc3ccc(OC(C)C)cc3)cc2)SCCO1	-12.9%	15.4%	?	0.326µM*	0.366µM*	?
COc1cccc(Nc2nc3ccccc3nc2NS(=O)(=O)c2cccc3nsnc23)c1	-15.0%	.	.	.	.	.
O=C1CCCC2=C1C1(CCCCC1)N=C(Nc1nc3ccccc3s1)N2	-3.6%	-2.4%[38.3 µM]	15.3%	10.3µM*	i	i
O=S1(=O)c2ccccc2C(O)C(Cc2ccncc2)N1CCO (stereo unspecified)	10.4%	.	.	.	.	.
COc1ccc(CNC(=O)CSc2nc3ccc(NC(=O)c4ccccc4C)cc3s2)cc1	-2.8%	.	.	.	.	.
